Results on eight molecules are retold here after PubChem BioAssay (NCI).

Molecules are shown by their SMILES. About 79,000 compounds went through this panel and 15% of them were active in at least one assay; those are over-represented in the sample as a whole. A number with no mark means an inactive call. Calls of active or inactive are those of the source. No stated cut-off is given here; in the data, active means growth inhibition above about 70%; inactive means the rest.

A short description of the experiment: NCI Yeast Anticancer Drug Screen. Data for the rad14 strain (AID 159).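 Further: 0% = growth of vehicle-treated control cultures.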 The settings on record: S. cerevisiae rad14 strain growth inhibition, hits give high values. As for the experimental part:
Growth inhibition of yeast strains with defined genetic alterations is measured as a screen for potential anti-cancer activity. Selected strains with alterations in DNA damage repair or cell cycle control were exposed to compounds and growth inhibition was measured relative to vehicle treated controls. The strain used in this assay is rad14

As for `C[C@]12CCc3nonc3C1CC[C@@H]1C2CC[C@]2(C)C(=O)CCC12` (stereo not given in full), the growth inhibition is, setting by setting: (at 1.2 µM) 27%; (at 3.7 µM) 38%; (at 11.0 µM) 38%; (at 33.0 µM) 46%; (at 100.0 µM) 60%.
As to `CCOP(=S)(S)OCC.[Pd]`, the growth inhibition is 0% (at 1.2 µM); 17% (at 3.7 µM); 60% (at 11.0 µM); 75% (active) (at 33.0 µM); 75% (active) (at 100.0 µM).
Take `O=C1c2ccccc2C(=O)C(Cl)C1Cl` (stereo not given): the growth inhibition reads like this: (at 1.2 µM) 7%; (at 3.7 µM) 18%; (at 11.0 µM) 92% (active); (at 33.0 µM) 99% (active); (at 100.0 µM) 99% (active).
For the molecule `CN(N=O)C(=O)NNC(=O)N(C)N=O`, the growth inhibition was -2% (at 1.2 µM); 18% (at 3.7 µM); 5% (at 11.0 µM); 22% (at 33.0 µM); 57% (at 100.0 µM).
In the case of `OC1CCCC2CCC[N-]C12.OC1CCCC2CCC[N-]C12.[O]=[V][OH]` (stereo not given), the growth inhibition reads like this: (at 1.2 µM) 8%; (at 3.7 µM) 89% (active); (at 11.0 µM) 98% (active); (at 33.0 µM) 97% (active); (at 100.0 µM) 97% (active).
With `COC1CC(CC2CCC(C)C(C(C)C(=O)O)O2)OC2(OC(C)(C3CCC(C)(C4OC(C5OC(O)(CO)C(C)CC5C)CC4C)O3)CC2C)C1C` (stereo not given), the growth inhibition was 5% (at 1.2 µM); -6% (at 3.7 µM); -4% (at 11.0 µM); 89% (active) (at 33.0 µM); 96% (active) (at 100.0 µM).
Regarding `C/C(CCl)=N/NC1=NC(c2ccccc2Cl)P(=O)(NCCCNP2(=O)SC(N/N=C(/C)CCl)=NC2c2ccccc2Cl)S1` (stereo not given), the growth inhibition is 0% (at 1.2 µM); -1% (at 3.7 µM); -4% (at 11.0 µM); 2% (at 33.0 µM); 5% (at 100.0 µM).
`Cc1ccc2nc3sc(=O)sc3nc2c1`: the growth inhibition is, setting by setting: (at 1.2 µM) 14%; (at 3.7 µM) 33%; (at 11.0 µM) 99% (active); (at 33.0 µM) 98% (active); (at 100.0 µM) 97% (active).
